# In paper PMC11006913:
# Where a chain is given by its changes, count along the chain named.
# What was measured:
# Test in all cases: PBM; 200 nM protein, PBS
# Conditions in all cases: dsDNA, one strand shown
# [1] = biological target: NKX2-5 (Homo sapiens, UniProt P52952 125-210, R139K)
# [2] = biological target: T1, PAX4 (Homo sapiens, UniProt O43316 9-242, R200K)
# T1 sequence: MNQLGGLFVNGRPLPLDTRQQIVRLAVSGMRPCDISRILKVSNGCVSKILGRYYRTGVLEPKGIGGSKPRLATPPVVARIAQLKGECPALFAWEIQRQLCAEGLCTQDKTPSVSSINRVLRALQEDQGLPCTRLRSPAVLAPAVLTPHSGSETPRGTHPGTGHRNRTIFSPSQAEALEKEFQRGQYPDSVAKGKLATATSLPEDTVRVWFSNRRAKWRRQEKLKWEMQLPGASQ
# [3] = biological target: T2, PAX4 (Homo sapiens, UniProt O43316 9-242)
# T2 sequence: T1 sequence with K192R
# [4] = biological target: T3, NKX2-6 (Homo sapiens, UniProt A6NCS4 118-204)
# T3 sequence: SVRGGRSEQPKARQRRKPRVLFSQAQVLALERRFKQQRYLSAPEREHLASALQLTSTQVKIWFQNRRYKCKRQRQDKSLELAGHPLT
# [5] = biological target: T4, PAX4 (Homo sapiens, UniProt O43316 9-242, R200Q)
# T4 sequence: T1 sequence with K192Q
# [6] = biological target: T5, PAX4 (Homo sapiens, UniProt O43316 9-242, F177V)
# T5 sequence: T1 sequence with F169V, K192R
# [7] = biological target: T6, PAX4 (Homo sapiens, UniProt O43316 9-242, F177Y)
# T6 sequence: T1 sequence with F169Y, K192R
# [8] = biological target: T7, NKX2-6 (Homo sapiens, UniProt A6NCS4 118-204, F151L)
# T7 sequence: T3 sequence with F34L
# [9] = biological target: T8, PAX4 (Homo sapiens, UniProt O43316 9-242, R227W)
# T8 sequence: T1 sequence with K192R, R219W
# [10] = biological target: NKX2-5 (Homo sapiens, UniProt P52952 125-210)
# [11] = biological target: HOXA7 (Homo sapiens, UniProt P31268 116-202)
# [12] = biological target: HOXA7 (Homo sapiens, UniProt P31268 116-202, W177C)
# [13] = biological target: PRRX1 (Homo sapiens, UniProt P54821 80-166, F113S)
# [14] = biological target: MSX2 (Homo sapiens, UniProt P35548 130-214, R199I)
# [15] = biological target: MSX2 (Homo sapiens, UniProt P35548 130-214)
# [16] = biological target: MSX2 (Homo sapiens, UniProt P35548 130-214, F161Y)
# [17] = biological target: PRRX1 (Homo sapiens, UniProt P54821 80-166)
# [18] = biological target: T9, NKX2-6 (Homo sapiens, UniProt A6NCS4 118-204, R150C)
# T9 sequence: T3 sequence with R33C
# [19] = biological target: NKX3-2 (Homo sapiens, UniProt P78367 192-278, P234S)
# [20] = biological target: NKX3-2 (Homo sapiens, UniProt P78367 192-278)
# Sequence of NKX3-2 (Homo sapiens, UniProt P78367 192-278) (P78367 192-278): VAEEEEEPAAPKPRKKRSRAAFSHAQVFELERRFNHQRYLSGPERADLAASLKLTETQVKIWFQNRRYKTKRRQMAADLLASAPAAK
# Sequence of NKX2-5 (Homo sapiens, UniProt P52952 125-210, R139K) (P52952 125-210 R139K): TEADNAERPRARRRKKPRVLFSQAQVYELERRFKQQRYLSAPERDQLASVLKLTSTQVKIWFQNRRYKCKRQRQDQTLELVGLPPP
# Sequence of NKX3-2 (Homo sapiens, UniProt P78367 192-278, P234S) (P78367 192-278 P234S): as the sequence (P78367 192-278) above, with P43S counted along it
# Sequence of NKX2-5 (Homo sapiens, UniProt P52952 125-210) (P52952 125-210): as the sequence (P52952 125-210 R139K) above, with K15R counted along it
# Sequence of HOXA7 (Homo sapiens, UniProt P31268 116-202) (P31268 116-202): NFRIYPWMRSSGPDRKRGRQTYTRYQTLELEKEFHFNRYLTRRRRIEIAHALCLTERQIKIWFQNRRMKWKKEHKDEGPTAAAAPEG
# Sequence of MSX2 (Homo sapiens, UniProt P35548 130-214, R199I) (P35548 130-214 R199I): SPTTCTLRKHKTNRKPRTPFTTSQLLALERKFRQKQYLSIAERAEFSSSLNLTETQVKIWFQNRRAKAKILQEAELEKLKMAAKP
# Sequence of MSX2 (Homo sapiens, UniProt P35548 130-214, F161Y) (P35548 130-214 F161Y): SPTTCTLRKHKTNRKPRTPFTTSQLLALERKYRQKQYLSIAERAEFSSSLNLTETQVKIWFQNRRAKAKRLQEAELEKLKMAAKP
# Sequence of MSX2 (Homo sapiens, UniProt P35548 130-214) (P35548 130-214): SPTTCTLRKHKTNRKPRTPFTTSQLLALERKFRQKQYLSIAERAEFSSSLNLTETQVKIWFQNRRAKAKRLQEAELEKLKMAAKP
# Sequence of PRRX1 (Homo sapiens, UniProt P54821 80-166) (P54821 80-166): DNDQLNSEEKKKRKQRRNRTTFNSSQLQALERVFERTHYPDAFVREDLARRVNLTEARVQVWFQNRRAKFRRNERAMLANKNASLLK
# Sequence of HOXA7 (Homo sapiens, UniProt P31268 116-202, W177C) (P31268 116-202 W177C): as the sequence (P31268 116-202) above, with W62C counted along it
# Sequence of PRRX1 (Homo sapiens, UniProt P54821 80-166, F113S) (P54821 80-166 F113S): as the sequence (P54821 80-166) above, with F34S counted along it
sequence,measurement,setting,value
AGTCCCGG,binding signal,[1],"8.88 upbm affinity estimate (log intensity, higher = more binding, comparable within an allelic series)"
same,binding signal,[2],"9.42 upbm affinity estimate (log intensity, higher = more binding, comparable within an allelic series)"
same,binding signal,[3],"9.48 upbm affinity estimate (log intensity, higher = more binding, comparable within an allelic series)"
same,binding signal,[4],"9.31 upbm affinity estimate (log intensity, higher = more binding, comparable within an allelic series)"
same,binding signal,[5],"9.44 upbm affinity estimate (log intensity, higher = more binding, comparable within an allelic series)"
same,binding signal,[6],"9.3 upbm affinity estimate (log intensity, higher = more binding, comparable within an allelic series)"
same,binding signal,[7],"9.36 upbm affinity estimate (log intensity, higher = more binding, comparable within an allelic series)"
same,binding signal,[8],"9.26 upbm affinity estimate (log intensity, higher = more binding, comparable within an allelic series)"
same,binding signal,[9],"9.43 upbm affinity estimate (log intensity, higher = more binding, comparable within an allelic series)"
same,binding signal,[10],"8.88 upbm affinity estimate (log intensity, higher = more binding, comparable within an allelic series)"
ACCGTGTC,binding signal,[1],"8.73 upbm affinity estimate (log intensity, higher = more binding, comparable within an allelic series)"
same,binding signal,[11],"8.54 upbm affinity estimate (log intensity, higher = more binding, comparable within an allelic series)"
same,binding signal,[12],"8.46 upbm affinity estimate (log intensity, higher = more binding, comparable within an allelic series)"
same,binding signal,[10],"8.93 upbm affinity estimate (log intensity, higher = more binding, comparable within an allelic series)"
CCGCCTCC,binding signal,[1],"8.96 upbm affinity estimate (log intensity, higher = more binding, comparable within an allelic series)"
same,binding signal,[2],"9.24 upbm affinity estimate (log intensity, higher = more binding, comparable within an allelic series)"
same,binding signal,[13],"9.25 upbm affinity estimate (log intensity, higher = more binding, comparable within an allelic series)"
same,binding signal,[3],"9.34 upbm affinity estimate (log intensity, higher = more binding, comparable within an allelic series)"
same,binding signal,[14],"9.48 upbm affinity estimate (log intensity, higher = more binding, comparable within an allelic series)"
same,binding signal,[5],"9.3 upbm affinity estimate (log intensity, higher = more binding, comparable within an allelic series)"
same,binding signal,[6],"9.19 upbm affinity estimate (log intensity, higher = more binding, comparable within an allelic series)"
same,binding signal,[15],"9.45 upbm affinity estimate (log intensity, higher = more binding, comparable within an allelic series)"
same,binding signal,[7],"9.18 upbm affinity estimate (log intensity, higher = more binding, comparable within an allelic series)"
same,binding signal,[16],"9.54 upbm affinity estimate (log intensity, higher = more binding, comparable within an allelic series)"
same,binding signal,[9],"9.29 upbm affinity estimate (log intensity, higher = more binding, comparable within an allelic series)"
same,binding signal,[17],"9.06 upbm affinity estimate (log intensity, higher = more binding, comparable within an allelic series)"
same,binding signal,[10],"9 upbm affinity estimate (log intensity, higher = more binding, comparable within an allelic series)"
TAAGTGCA,binding signal,[1],"12.6 upbm affinity estimate (log intensity, higher = more binding, comparable within an allelic series)"
same,binding signal,[18],"11.9 upbm affinity estimate (log intensity, higher = more binding, comparable within an allelic series)"
same,binding signal,[4],"13.5 upbm affinity estimate (log intensity, higher = more binding, comparable within an allelic series)"
same,binding signal,[8],"10.9 upbm affinity estimate (log intensity, higher = more binding, comparable within an allelic series)"
same,binding signal,[19],"12.8 upbm affinity estimate (log intensity, higher = more binding, comparable within an allelic series)"
same,binding signal,[10],"12.4 upbm affinity estimate (log intensity, higher = more binding, comparable within an allelic series)"
same,binding signal,[20],"12.9 upbm affinity estimate (log intensity, higher = more binding, comparable within an allelic series)"
CGACTGGC,binding signal,[1],"8.66 upbm affinity estimate (log intensity, higher = more binding, comparable within an allelic series)"
same,binding signal,[18],"9.39 upbm affinity estimate (log intensity, higher = more binding, comparable within an allelic series)"
same,binding signal,[10],"8.72 upbm affinity estimate (log intensity, higher = more binding, comparable within an allelic series)"
CCACGGCG,binding signal,[1],"8.49 upbm affinity estimate (log intensity, higher = more binding, comparable within an allelic series)"
same,binding signal,[18],"9.16 upbm affinity estimate (log intensity, higher = more binding, comparable within an allelic series)"
same,binding signal,[10],"8.47 upbm affinity estimate (log intensity, higher = more binding, comparable within an allelic series)"
AAGTGCCT,binding signal,[1],"12.4 upbm affinity estimate (log intensity, higher = more binding, comparable within an allelic series)"
same,binding signal,[18],"11.7 upbm affinity estimate (log intensity, higher = more binding, comparable within an allelic series)"
same,binding signal,[8],"10.8 upbm affinity estimate (log intensity, higher = more binding, comparable within an allelic series)"
same,binding signal,[19],"12.5 upbm affinity estimate (log intensity, higher = more binding, comparable within an allelic series)"
same,binding signal,[10],"12.3 upbm affinity estimate (log intensity, higher = more binding, comparable within an allelic series)"
same,binding signal,[20],"12.6 upbm affinity estimate (log intensity, higher = more binding, comparable within an allelic series)"
ACACTTAG,binding signal,[1],"12.6 upbm affinity estimate (log intensity, higher = more binding, comparable within an allelic series)"
same,binding signal,[18],"11.7 upbm affinity estimate (log intensity, higher = more binding, comparable within an allelic series)"
same,binding signal,[4],"13.5 upbm affinity estimate (log intensity, higher = more binding, comparable within an allelic series)"
same,binding signal,[8],"11 upbm affinity estimate (log intensity, higher = more binding, comparable within an allelic series)"
same,binding signal,[19],"12.8 upbm affinity estimate (log intensity, higher = more binding, comparable within an allelic series)"
same,binding signal,[10],"12.5 upbm affinity estimate (log intensity, higher = more binding, comparable within an allelic series)"
same,binding signal,[20],"12.8 upbm affinity estimate (log intensity, higher = more binding, comparable within an allelic series)"
